# Screening data deposited in PubChem BioAssay by National Center for Advancing Translational Sciences (NCATS).
# Rows were chosen to be rich in hits. Some 2.4% of all compounds tested hit in one or more screens of this group.
# HEK293 tox: cytotoxicity in counter-screen for GLP-1R inverse agonists. Potency, µM (titrated, usually from 38.3 µM), inactives show at the top dose activity change, negative = inhibition, actives largely listed as inhibitors. HEK293 cAMP-luciferase reporter cells, luminescence, 24 h. actives 0.13% (n = 410,000);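 further: loss of luciferase light is scored as toxicity; potency means the concentration at half of the fitted maximal effect; on the % scale 0 is the no-effect control and ±100 the full control effect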
#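 A 23 nL compound transfer followed 12 hours of cell culture at 37 deg C; exposure then lasted 24 hr. Luciferase assay detection reagent was dispensed and plates read for luminescence after a 12 min room-temperature wait.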
# TRHR agonist: agonists of human TRH receptor; TRHR cells, calcium flux fluo-8, FDSS agonist mode; activation, % at 2 µM; actives 0.18% (n = 360,000); AID 493084; in the data active means activation above about 30%; further: 0% is about no effect
# Target sequence (P34981 whole entry, looked up): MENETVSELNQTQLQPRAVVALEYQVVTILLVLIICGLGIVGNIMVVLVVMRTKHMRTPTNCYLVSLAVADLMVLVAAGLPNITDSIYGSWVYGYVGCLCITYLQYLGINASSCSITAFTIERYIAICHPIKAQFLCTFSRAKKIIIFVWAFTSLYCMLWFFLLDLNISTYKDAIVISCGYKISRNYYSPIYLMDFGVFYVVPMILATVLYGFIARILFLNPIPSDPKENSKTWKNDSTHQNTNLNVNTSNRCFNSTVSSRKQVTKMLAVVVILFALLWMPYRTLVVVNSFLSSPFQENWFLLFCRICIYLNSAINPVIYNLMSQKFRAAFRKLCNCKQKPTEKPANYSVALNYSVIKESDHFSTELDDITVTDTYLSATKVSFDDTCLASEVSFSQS
#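 Steps: seed TRHR cells overnight; add fluo-8 no-wash Ca dye, RT 30 min–1.5 h; record 10 s baseline; pin-transfer compounds; monitor fluorescence 1 cycle/s for the agonist window. Calcium increases flag candidate agonists.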
# GLP1R ag: agonists of human GLP-1 receptor. P43220. Potency, µM (highest dose often 45.6 µM), for inactives: top-dose activation, hits mostly activators. HEK293 GLP-1R CRE-luciferase, luminescence, 4-6 h; cells express a hypersensitive GLP-1R form. actives 0.007% (n = 380,000); further: potency means the concentration at half of the fitted maximal effect; % of control where 0% means no effect
# TRHR PAM: allosteric enhancers of human TRH receptor | actives 0.66% (n = 360,000) | TRHR cells, fluo-8 calcium fluorescence, EC20 TRH enhancement | enhancement, % at 2 µM | P34981; in the data active means enhancement above about 30%; further: 0% is about no effect
#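 TRHR-expressing cells loaded with fluo-8 calcium dye were read kinetically (ex 480/em 530) during compound addition, then stimulated with an EC20 of TRH (10 nM final). Enhancement of the Gq-mediated intracellular calcium response was scored.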
# GLP1R inv ag: inverse agonists of human GLP-1 receptor; HEK293 GLP-1R CRE-luciferase, luminescence, 24 h; GLP-1R form is constitutively active; Potency, µM (highest dose often 38.3 µM), inactives show top-dose activity change, negative = inhibition, actives largely listed as inhibitors; actives 1.6% (n = 410,000); AID 624417; further: potency means the concentration at half of the fitted maximal effect; on the % scale 0 is the no-effect control and ±100 the full control effect; nearly all actives have a fitted effect of over 55% in size
#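 Cells are plated, allowed 12 hours at 37 deg C, then treated with compounds for 24 hr before luciferase detection reagent is added and luminescence is read after 12 min at room temperature. The HEK293 line carries constitutively active GLP-1R with a cAMP-responsive reporter.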
# PTHR1 ag: activates the human parathyroid hormone receptor PTHR1; Q03431; HEK293 GP2 PTHR1 cells, GloSensor cAMP luminescence, 1 h; Potency, µM (titrated, usually from 115 µM), for inactives: at the highest dose activation, actives largely listed as activators; actives 0.075% (n = 410,000); AID 743266; further: potency means the concentration at half of the fitted maximal effect; nearly all actives have a fitted effect of over 55% in size
#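 HEK-293-derived GP2 cells expressing PTHR1 and a GloSensor cAMP reporter, 3,000/well, plated overnight, given luciferin plus IBMX (each 0.5 mM as added) for 1 h at 37 °C, then compound for 1 h at 37 °C. Luminescence was read after 15 min at room temperature.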
# Numbers without * were called inactive; i = inactive; ? = inconclusive; . = no result given; [ ] = another dose, or the depositor's remark. Unless noted, the call rests on the fitted dose curve; in most records, active means well fitted curve in the direction sought with a large enough effect; inconclusive means small, poorly fitted or top-dose-only effect, or another doubt; inactive means no such curve, though single readings can be large; an effect the other way counts as inactive or inconclusive.
SMILES,HEK293 tox,TRHR agonist,GLP1R ag,TRHR PAM,GLP1R inv ag,PTHR1 ag
CCCC1CCCCN1 (stereo unspecified),.,.,-3.0%,.,.,.
COc1ccc(-c2nn(-c3ccccc3)cc2C(=O)N2c3ccc(C)cc3C3CN(C)CCC32)cc1 (stereo unspecified),4.0%,2.3,8.6%,0.5,14.1µM*,i
COc1cc(C2NCc3ccccc3-n3cccc32)ccc1O (stereo unspecified),-27.0%,3.0,-3.4%,-3.7,10µM*,-18.6%[57.5 µM]
Cc1cccc(C(=O)N2CCC(=O)N(C(COCc3cccc(Cl)c3)Cc3ccccc3)CC2)c1 (stereo unspecified),-8.1%,1.2,3.8%,-7.1,8.91µM*,i
CC(C)c1cccc(O)c(=O)c1,-10.7%,0.0,1.0%,4.6,?,-2.2%
CCC(c1nnnn1Cc1ccccc1)N1CCC(n2c(=O)[nH]c3ccccc32)CC1 (stereo unspecified),?,.,-6.0%,.,?,-22.7%
CCOC(=O)C(O)(c1ccc(NC(=S)NC(=O)c2ccc(Cl)cc2Cl)c(C)c1)C(F)(F)F (stereo unspecified),?,6.6,0.4%,1.9,3.98µM*,-29.2%
O=C(NCCc1ccccc1)c1ccc(CSc2nc3cccnc3n2Cc2ccc(F)cc2)cc1,-7.1%,0.8,.,1.2,?,-12.5%
CCCOP(=O)(OCCC)c1nc(-c2ccccc2)oc1NCc1ccccc1,9.6%,0.1,7.9%,4.7,10µM*,i
NCC(=O)c1ccccc1,5.7%,.,7.0%,.,8.6%,-7.5%
CCCCCN1C(=O)c2ccccc2[C@@]2(C(=O)OCC)Cc3cc(OC)ccc3[C@@H]12,?,.,-13.4%,.,8.91µM*,-52.3%
O=[N+]([O-])c1ccc2c(c1)Cc1cc(O)ccc1-2,17.5%,.,11.9%,.,-2.2%,-12.8%
CC(C)(C)OC(=O)NCCCCCNC(=O)c1nc[nH]c1C(=O)NCc1ccc(CNC(=O)OC(C)(C)C)cc1,?,.,-8.2%,.,10µM*,-65.1%
COc1ccc(C(C)=O)cc1CSc1nc(NCc2ccccc2)c2ccccc2n1,?,-0.1,.,-3.3,-17.3%,i
Cc1ccc([C@H]2C[C@@H](n3cc(C4CC4)nn3)[C@H](O)CN2Cc2cccs2)cc1,-1.7%,.,11.8%,.,?,-54.0%
COc1ccc(-n2nnnc2C(c2ccccc2OC(F)(F)F)N2CCC(n3c(=O)[nH]c4ccccc43)CC2)cc1 (stereo unspecified),?,.,-2.8%,.,?,-7.5%
CCOc1cc(C2NCc3ccccc3-n3cccc32)ccc1OC (stereo unspecified),0.4%,1.9,-4.2%,4.2,10µM*,i
Cn1c(O)c(C(=Nc2ccc(F)cc2)c2ccccc2Cl)c(=O)n(C)c1=O,-5.7%,-0.9,9.1%,-3.3,15.9%,-26.3%
CN(C)C1(CNC(=O)Nc2ccc(Cl)c(Cl)c2)CCCCC1,?,3.9,-3.5%,16.2,3.98µM*,i
Cc1ccc(C(=O)NCCSC2CCCCC2)cc1S(=O)(=O)Nc1ccccc1,?,0.7,-3.5%,-3.3,11.2µM*,-3.1%[57.5 µM]
CCCCCCCCCCCCCCCC[n+]1ccc(/C=N/O)cc1,?,1.2,-18.6%,-6.2,8.91µM*,-16.0%
COC(=O)C1=C(c2ccc(OC(F)(F)F)cc2)C[C@@H]2CC[C@H]1N2C(=O)NCc1ccc(F)cc1,-9.3%,-0.1,0.0%,3.0,?,-12.1%
CCn1nc(-c2cccs2)nc2c(=O)n(C)c(=O)nc1-2,?,0.2,-28.3%,-5.4,2.82µM*,-31.2%[57.5 µM]
CC(C)(C#CC(=O)O)OOC(c1ccccc1)(c1ccccc1)c1ccccc1,-19.6%,-0.2,-5.8%,8.5,11.2µM*,-54.9%
CCCCn1nnnc1C(c1ccc(OC)cc1)N1CCC2(CC1)C(=O)NCN2c1ccccc1 (stereo unspecified),-14.9%,.,2.1%,.,-25.8%,10.4%
SMILES,HEK293 tox,TRHR agonist,GLP1R ag,TRHR PAM,GLP1R inv ag,PTHR1 ag
O=C1c2cccc3c(N4CCCCC4)ccc(c23)C(=O)N1c1ccc(O)cc1,204.4%,133.5*,9.1%,-5.6,-8.8%,-23.6%
COc1ccc(C(=O)NC(=S)Nc2cccc(S(=O)(=O)N3CCOCC3)c2)cc1,?,0.1,11.1%,-9.4,?,-24.0%
COc1ccc(CNC(=O)Nc2nc(C(N)Cc3ccc(C(F)(F)F)cc3)cs2)cc1 (stereo unspecified),?,.,-7.8%,.,?,-3.0%
c1ccc(CN2Cc3ccccc3-n3nncc3C2)nc1,4.3%,.,-2.5%,.,11.7%,i
O=C(NCCc1ccccc1)c1ccc2nccnc2c1,-19.1%,0.1,4.2%,6.8,5.01µM*,-25.3%
CCCCOc1ccc(CCN)cc1Cl,-6.3%,2.6,-0.5%,2.8,0.5%,i
O=c1[nH]c(=S)n(CCC2=CCCCC2)c(O)c1C=NC1CCN(Cc2ccccc2)CC1,-1.0%,0.7,-14.0%,2.8,54.4%,-18.5%[57.5 µM]
NC(N)=Nc1ccc2[nH]c3c(c2c1)C[C@@]1(O)[C@H]2Cc4ccc(O)c5c4[C@@]1(CCN2CC1CC1)[C@H]3O5,-2.0%,0.4,-4.2%,6.0,-11.5%,-90.5%
NCCc1c[nH]c2ccccc12,-0.1%,0.2,8.6%,1.3,-5.6%,-4.2%
C=C1C(=O)C23C(O)C1CCC2C12CCCC(C)(COC(C)=O)C1C(O)C3(O)OC2 (stereo unspecified),2.51µM*,.,-9.7%,.,?,-93.2%
CCOC(=O)c1c(-n2c(C)cc(C=C3C(=O)NC(=S)NC3=O)c2C)sc2c1CCCC2,1.9%,0.6,-4.8%,-2.5,?,-61.2%
Cc1ccc(-c2nnc(N3CCC(C)CC3)c3ccccc23)cc1C,?,-0.5,0.2%,0.1,2.51µM*,-90.2%
CC(C)Cc1nc2cccnc2n1C1CCNCC1,4.3%,-2.0,.,0.9,8.7%,-4.2%
CCN(CC)c1ccc(/C=C/[N+](=O)[O-])cc1,32.9%,72.2*,-2.1%,0.4,?,-31.8%
COC(=O)C1=C(c2ccc(-c3ccccc3)c(F)c2)C[C@@H]2CC[C@H]1N2C(=O)NCc1cccc2ccccc12,1.4%,0.5,10.8%,18.8,?,6.8%
O=C1NC(=O)N(c2ccccc2F)C(=O)/C1=C/c1ccc(Sc2nc3ccccc3[nH]2)o1,9.7%[1.53 µM],41.2*,-13.5%,5.2,-18.0%,-2.4%
Cc1ccc(C(=O)Nc2nc3ccccc3[nH]2)cc1,-13.4%,0.0,-5.9%,4.7,1.26µM*,-41.3%
CCOc1cc2c(cc1OCC)-n1cccc1C(c1cc(C)c(OC)cc1C)NC2 (stereo unspecified),?,0.8,15.7%,-17.5,?,-21.5%
COc1cc(NC(=O)c2csc(N)n2)cc(C(=O)Nc2cccc(C(F)(F)F)c2)c1,?,-0.5,0.0%,21.3,3.98µM*,-85.4%
C[C@@H](NC(=O)c1nc[nH]c1C(=O)NCc1ccc(CNC(=O)OC(C)(C)C)cc1)c1ccccc1,?,0.8,9.0%,16.5,?,-40.5%
CNCCCOc1ccc(Cl)cc1C(C)(C)C,?,1.0,6.5%,6.7,3.55µM*,i
